PubChem BioAssay (Tox21)
Results filed as inconclusive are left out. The source made the active and inactive calls. Unless noted, the call rests on the fitted dose curve; in most records, active means well fitted curve in the direction sought with a large enough effect in the repeat runs; inconclusive means weak or mixed curves; inactive means no such curve, though single readings can be large; an effect the other way counts as inactive or inconclusive.

Tests used:
[1] = target: Luciferin 4-monooxygenase (Photinus pyralis) (UniProt P08659); assay: qHTS assay to identify small molecule inhibitors of firefly luciferase (AID 1224835); further: series mostly up to about 120 µM; nearly all actives have a fitted effect of over 25% in size
Method in brief: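 Quantitative HTS format; KM concentrations of both substrates. Purified P. pyralis FLuc activity quantified from luminescence images.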

[2] = qHTS assay to identify small molecule agonists of the constitutive androstane receptor (CAR) signaling pathway - cell viability counter screen (AID 1224836); further: series mostly up to about 92 µM; nearly all actives have a fitted effect of over 45% in size
Method in brief: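 HepG2-CYP2B6-hCAR, 2500 cells/well, 4 h pre-incubation; cpd 15 conc + PK11195 0.75 uM final; 23 h, 37 C/5% CO2; CellTiter-Fluor, fluorescence.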

[3] = qHTS assay to identify small molecule antagonists of the constitutive androstane receptor (CAR) signaling pathway - cell viability counter screen (AID 1224837); further: series mostly up to about 92 µM; nearly all actives have a fitted effect of over 45% in size
Method in brief: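 HepG2-CYP2B6-hCAR cells, 2500/well, 4 hr pre-incubation; compound titration, 15 conc.; CITCO 50 nM final; 23 hr, 37 C/5% CO2; CellTiter-Fluor, fluorescence intensity.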

[4] = target: Nuclear receptor subfamily 1 group I member 3 (Homo sapiens) (UniProt Q14994); assay: qHTS assay to identify small molecule antagonists of the constitutive androstane receptor (CAR) signaling pathway (AID 1224838);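 further: HepG2 cells stably expressing hCAR with CYP2B6 luciferase reporter stimulated by CITCO; nearly all actives have a fitted effect of over 40% in size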
Method in brief: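 HepG2-CYP2B6-hCAR cells; 4 h pre-incubation; cpd (15 conc) + CITCO 50 nM final; 24 h, 37 C/5% CO2; ONE-Glo, luminescence.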

[5] = target: Nuclear receptor subfamily 1 group I member 3 (Homo sapiens) (UniProt Q14994); assay: qHTS assay to identify small molecule agonists of the constitutive androstane receptor (CAR) signaling pathway (AID 1224839);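 further: HepG2 cells stably carrying human CAR and a CYP2B6 luciferase reporter; series mostly up to about 92 µM; nearly all actives have a fitted effect of over 15% in size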
Method in brief: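 HepG2-CYP2B6-hCAR cells, 2500/well, 4 h pre-incubation; compounds 15 conc.; PK11195 0.75 uM final; 24 h, 37 C/5% CO2; ONE-Glo luciferase read.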

[6] = qHTS assay to identify small molecule antagonists of the estrogen related receptor signaling pathway with the pleiotropic PPARgamma coactivator (PGC) from Tox21 10K library - cell viability counter screen (AID 1224840; active means well fitted cell-killing curve with a large enough effect in the repeat runs, not every such curve was filed as active; further: nearly all actives have a fitted effect of over 40% in size)
Method in brief: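 PGC/ERR cells, 2,000/well; 6 h pre-incubation 37 C/5% CO2; cpd in DMSO via pin tool; 17.5 h 37 C; CellTiter-Fluor, 30 min; fluorescence.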

[7] = target: Thyrotropin receptor (Homo sapiens) (UniProt P16473); assay: qHTS assay to identify small molecule agonists of the thyroid stimulating hormone receptor (TSHR) signaling pathway (AID 1224843; calls by dose curve; further: nearly all actives have a fitted effect of over 45% in size)
Method in brief: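 TSHR-expressing HEK293 cells (800 per well) were exposed to compounds for 30 min at room temperature. cAMP was then detected by HTRF competition with cAMP-d2 and anti-cAMP cryptate, read after 1 h at room temperature. Fifteen concentrations, triplicate.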

[8] = qHTS assay to identify small molecule agonists of the estrogen related receptor signaling pathway with the pleiotropic PPARgamma coactivator (PGC) from Tox21 10K library (AID 1224842); further: nearly all actives have a fitted effect of over 15% in size
Method in brief: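 PGC/ERR reporter cells (NTP line) were seeded 2,000 per well, rested 6 h at 37 C/5% CO2, then pin-dosed with compounds in DMSO for 18 h at 37 C; luciferase read by One-Glo luminescence after 30 min at room temperature.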

[9] = qHTS assay to identify small molecule agonists of the hypoxia (HIF-1) signaling pathway - cell viability counter screen (AID 1224844; calls by dose curve; further: nearly all actives have a fitted effect of over 50% in size)
Method in brief: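 ME-180 HRE-bla cells, 2,000/well, 0.5% dialyzed FBS; 5 hr settle, 17 hr compound at 37C/5% CO2; CCF4-AM reporter read first, then CellTiter-Glo luminescence after 30 min RT.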
On the % scale 0 is the no-effect control and ±100 the full control effect.

Nuclear receptor subfamily 1 group I member 3 (Homo sapiens), sequence (Q14994 whole entry, looked up): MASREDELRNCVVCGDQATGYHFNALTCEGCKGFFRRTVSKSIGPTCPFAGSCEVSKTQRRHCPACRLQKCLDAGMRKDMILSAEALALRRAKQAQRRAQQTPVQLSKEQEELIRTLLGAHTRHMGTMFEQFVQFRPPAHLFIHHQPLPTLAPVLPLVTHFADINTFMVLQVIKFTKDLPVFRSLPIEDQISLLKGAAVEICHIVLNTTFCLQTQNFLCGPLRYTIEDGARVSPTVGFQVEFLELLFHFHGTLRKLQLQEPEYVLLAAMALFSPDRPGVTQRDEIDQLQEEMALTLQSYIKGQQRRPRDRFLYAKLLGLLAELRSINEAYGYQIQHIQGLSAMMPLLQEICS
Luciferin 4-monooxygenase (Photinus pyralis), sequence (P08659 whole entry, looked up): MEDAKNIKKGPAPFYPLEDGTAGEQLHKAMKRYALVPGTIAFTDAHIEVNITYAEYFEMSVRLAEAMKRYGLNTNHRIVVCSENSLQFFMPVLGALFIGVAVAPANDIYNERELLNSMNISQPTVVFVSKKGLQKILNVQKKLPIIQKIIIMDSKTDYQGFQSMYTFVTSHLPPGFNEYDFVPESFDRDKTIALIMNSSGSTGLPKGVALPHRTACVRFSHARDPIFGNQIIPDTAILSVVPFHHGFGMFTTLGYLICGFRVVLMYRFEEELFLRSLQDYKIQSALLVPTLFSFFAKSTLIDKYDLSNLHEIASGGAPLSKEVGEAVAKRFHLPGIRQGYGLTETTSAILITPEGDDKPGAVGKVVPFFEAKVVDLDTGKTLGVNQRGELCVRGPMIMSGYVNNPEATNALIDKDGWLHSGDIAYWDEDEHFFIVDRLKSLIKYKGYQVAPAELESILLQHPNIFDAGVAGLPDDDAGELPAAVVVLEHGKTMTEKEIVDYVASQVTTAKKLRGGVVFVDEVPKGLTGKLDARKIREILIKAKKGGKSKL
Thyrotropin receptor (Homo sapiens), sequence (P16473 whole entry, looked up): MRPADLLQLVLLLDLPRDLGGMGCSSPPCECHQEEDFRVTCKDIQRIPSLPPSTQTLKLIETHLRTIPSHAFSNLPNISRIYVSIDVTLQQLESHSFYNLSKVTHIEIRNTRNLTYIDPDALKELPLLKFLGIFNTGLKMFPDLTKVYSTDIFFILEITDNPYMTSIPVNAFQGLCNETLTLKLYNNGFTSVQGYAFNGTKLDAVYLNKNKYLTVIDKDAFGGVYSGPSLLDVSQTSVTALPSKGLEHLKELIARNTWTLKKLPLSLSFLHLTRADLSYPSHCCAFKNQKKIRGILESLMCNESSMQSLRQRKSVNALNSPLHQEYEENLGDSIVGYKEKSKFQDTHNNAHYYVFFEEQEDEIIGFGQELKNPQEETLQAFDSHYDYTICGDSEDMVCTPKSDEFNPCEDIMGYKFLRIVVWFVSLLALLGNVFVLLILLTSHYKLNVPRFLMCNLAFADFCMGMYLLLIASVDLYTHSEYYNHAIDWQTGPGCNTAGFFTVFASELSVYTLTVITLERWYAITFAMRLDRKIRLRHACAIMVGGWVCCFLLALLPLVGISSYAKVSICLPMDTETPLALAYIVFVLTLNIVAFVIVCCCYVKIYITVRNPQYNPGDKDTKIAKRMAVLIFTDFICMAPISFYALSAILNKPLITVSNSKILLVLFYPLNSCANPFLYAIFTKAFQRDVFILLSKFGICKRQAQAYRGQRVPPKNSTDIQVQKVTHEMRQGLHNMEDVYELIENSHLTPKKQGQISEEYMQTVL

OCCC(O)CO (stereo not given)
inactive: Potency [1] | Potency [2] | Potency [3] | Potency [4] | Potency [5] | Potency [6] | Potency [7]

NC(=O)c1ccccc1N
inactive: Potency [1] | Potency [2] | Potency [3] | Potency [4] | Potency [5] | Potency [6] | Potency [8] | Potency [9]

CCCC(O)C(O)CO (stereo not given)
inactive: Potency [1] | Potency [2] | Potency [3] | Potency [4] | Potency [5] | Potency [6] | Potency [7] | Potency [9]

CC1CCCCC1
inactive: Potency [1] | Potency [2] | Potency [3] | Potency [4] | Potency [5] | Potency [6] | Potency [7]

COc1cccc(OC)c1O
inactive: Potency [1] | Potency [2] | Potency [3] | Potency [4] | Potency [5] | Potency [6] | Potency [7] | Potency [9]

CCCCCCCCC(C)=O
inactive: Potency [1] | Potency [2] | Potency [3] | Potency [4] | Potency [5] | Potency [6] | Potency [7]

C=CC(=C)CC/C=C(\C)CCC=C(C)C
inactive: activity change, negative = inhibition [1] 0.425% [at 23.6 µM] | viability change, negative = cytotoxic [2] 4.77% [at 19 µM] | activity change, negative = cytotoxicity [3] -2.25% [at 19 µM] | activity, negative = inhibition [4] 8.18% [at 19 µM] | activation [5] 4.39% [at 19 µM] | viability change, negative = cytotoxic [6] -0.28% [at 19 µM] | activation [8] 0% [at 19 µM] | activity change, negative = cytotoxicity [9] 1.43% [at 15.8 µM]

CC(C)C(=O)OCc1ccccc1
inactive: Potency [1] | Potency [2] | Potency [3] | Potency [4] | Potency [5] | Potency [6] | Potency [7]

C=C(C)CCCC
inactive: Potency [1] | Potency [2] | Potency [3] | Potency [4] | Potency [5] | Potency [6] | Potency [8] | Potency [7] | Potency [9]

OCCCc1cccnc1
inactive: Potency [1] | Potency [2] | Potency [3] | Potency [4] | Potency [5] | Potency [6] | Potency [7]

CCCCOCC
inactive: Potency [1] | Potency [2] | Potency [3] | Potency [4] | Potency [5] | Potency [6] | Potency [8] | Potency [7] | Potency [9]

CCOCOCC
inactive: Potency [1] | Potency [2] | Potency [3] | Potency [4] | Potency [5] | Potency [6] | Potency [7] | Potency [9]

CCOCN(C(=O)CS(=O)(=O)O)c1c(C)cccc1CC
inactive: Potency [1] | Potency [2] | Potency [3] | Potency [4] | Potency [5] | Potency [6] | Potency [7]

C[Si](C)(C)Cl
inactive: Potency [1] | Potency [2] | Potency [3] | Potency [4] | Potency [5] | Potency [6] | Potency [8] | Potency [7] | Potency [9]

COc1cc(C(C)C)c2c(c1)S(=O)(=O)N(COc1cc(=O)n3cccc(OCCN4CCCCC4)c3n1)C2=O
inactive: activity change, negative = inhibition [1] -3.11% [at 23.6 µM] | viability change, negative = cytotoxic [2] -20.4% [at 19 µM] | activity change, negative = cytotoxicity [3] -19.6% [at 19 µM] | activity, negative = inhibition [4] -19.4% [at 19 µM] | activation [5] -2.29% [at 19 µM] | viability change, negative = cytotoxic [6] -15.4% [at 19 µM] | activation [7] -0.216% [at 19 µM] | activity change, negative = cytotoxicity [9] -17% [at 15.8 µM]

CCC1CCCCC1
inactive: Potency [1] | Potency [2] | Potency [3] | Potency [4] | Potency [5] | Potency [6] | Potency [8] | Potency [9]
